Experimental findings from PubChem BioAssay (NCATS) are described below.

Experiment [1] can be described thus: qHTS assay to identify small molecule inhibitors of chordoma cells - UCH-1 (AID 1259355). Note: nearly all actives have a fitted effect of over 55% in size. In outline: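 800 cells/well, overnight attach; compounds pinned at 15 concs, then auranofin/camptothecin/doxorubicin/rubitecan/topotecan combo added; 48hr 37 C, 5% CO2; CellTiter-Glo, 30min RT, luminescence.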
The nature of experiment [2]: qHTS assay to identify small molecule inhibitors of chordoma cells - UCH-2 (AID 1259356). Note: series mostly up to about 46 µM.
Experiment [3] can be described thus: P-glycoprotein substrates identified in KB-8-5-11 adenocarcinoma cell line, qHTS therapeutic library screen (AID 1346987). Note: nearly all actives have a fitted effect of over 65% in size. Note: potency is the fitted concentration of half-maximal effect. In outline:
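In this qHTS, P-gp-rich KB-8-5-11 cells received library compounds across a concentration range. Viability was quantified by luminescence after 72 h at 37 degree C.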

Experiment [4] is described as follows: Natriuretic polypeptide receptor (hNpr1) antagonism - Pilot counterscreen GloSensor control cell line (AID 1347045; calls by dose curve; note: series mostly up to about 38 µM). The method in brief:
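HEK293 cGMP-sensor cells; 2% GloSensor reagent 2 h RT; LOPAC compounds in 1:5 titrations 30-50 min; 50 uM SNP 20 min; luminescence pre-read and post-read.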

For experiment [5], the target named is Atrial natriuretic peptide receptor 1 (Homo sapiens) (UniProt P16066). As to the kind of experiment: Natriuretic polypeptide receptor (hNpr1) antagonism - Pilot screen (AID 1347049; calls by dose curve;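 note: HEK293 cells with hNpr1 and GloSensor cGMP luciferase stimulated by 0.1 nM hNppA; agonist-evoked cGMP luminescence read 20 min after hNppA addition; series mostly up to about 58 µM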). In outline: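 Receptor antagonism read as cGMP-dependent luminescence in hNpr1/pGS-40F HEK293 cells: pre-read after 30 min compound exposure, post-read 20 min after hNppA agonist at 0.1 nM final, all at room temperature, protected from light; A-71915 titration as control.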

Experiment [6] deals with Atrial natriuretic peptide receptor 2 (Homo sapiens) (UniProt P20594). As to the kind of experiment: Natriuretic polypeptide receptor (hNpr2) antagonism - Pilot subtype selectivity assay (AID 1347050; calls by dose curve). The method in brief: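 Antagonist mode: compounds (LOPAC1280, seven 1:5 dilutions) added 30 min before 1 nM hNppC stimulation of hNpr2-HEK293 cGMP-sensor cells; luminescence read before and 20 min after agonist at ambient temperature.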

The nature of experiment [7]: NS1 protein of Zika virus - qHTS assay to identify small molecule inhibitors in human HEK 293 cells (AID 1347053). Note: series mostly up to about 46 µM; nearly all actives have a fitted effect of over 55% in size. The method in brief:
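In this cell-based screen, HEK 293 cultures received compound for one hour before Zika MR766 at MOI = 0.5. NS1 was quantified 24 hours later by TR-FRET, normalized to virus-free wells and infected wells.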

Experiment [8] concerns the target T1, Tyrosine-protein phosphatase non-receptor type substrate 1 (Homo sapiens) + Leukocyte surface antigen CD47 (Homo sapiens) (UniProt P78324+Q08722). The experiment can be described thus: CD47-SIRPalpha protein protein interaction - LANCE assay qHTS validation (AID 1347057; active = well fitted curve in the direction sought with a large enough effect in the signal ratio, with a control signal flat, not every such curve was filed as active; the % refers to the signal ratio; note: series mostly up to about 38 µM). The method in brief: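 Inhibition of soluble CD47/SIRPalpha ectodomain association by titrated compounds, measured as 665/615 nm time-resolved FRET ratio after sequential 30 min room-temperature incubations.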
A general note: In TR-FRET formats the signal depends on donor and acceptor labels being close together.

In experiment [9] the target is Parathyroid hormone/parathyroid hormone-related peptide receptor (Homo sapiens) (UniProt Q03431). The experiment can be described thus: qHTS for PTHR1 Agonists: Optimization Screen against the NCGC LOPAC library (AID 1347079).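 Note: GloSensor cAMP luminescence in HEK-293 GP2 cells expressing human PTHR1 with IBMX.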 The method in brief:
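Signal increase flags agonism. GP2 cells, derived from HEK-293, express human PTHR1 and a GloSensor cAMP construct.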
(Quantitative high-throughput screening tests each substance at several concentrations.)

Experiment [10] can be described thus: qHTS of pediatric cancer cell lines to identify multiple opportunities for drug repurposing: Primary screen for TC32 cells (AID 1347089). Note: nearly all actives have a fitted effect of over 60% in size. The method in brief:
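Luminescent CellTiter-Glo read-out of metabolically active TC32 cells after 48 h compound exposure. Primary: MIPE 11-point, 0.78 nM–46 µM; NPC 8-point, 0.59 nM–46 µM. Confirmatory: 11-point dilutions.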

Experiment [11] can be described thus: qHTS of pediatric cancer cell lines to identify multiple opportunities for drug repurposing: Primary screen for SJ-GBM2 cells (AID 1347091). The method in brief: (§1)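 Cell viability, CellTiter-Glo luminescence; 500-1,000 cells/well, 8- or 11-point titration, 48 h compound exposure at 37 degrees C, 5% CO2. Controls: DMSO neutral, bortezomib 2.3 µM final as positive.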

Experiment [12] can be described thus: qHTS of pediatric cancer cell lines to identify multiple opportunities for drug repurposing: Primary screen for DAOY cells (AID 1347090). Note: series mostly up to about 46 µM; nearly all actives have a fitted effect of over 55% in size. The method in brief:
as §1

A short description of experiment [13]: qHTS of pediatric cancer cell lines to identify multiple opportunities for drug repurposing: Primary screen for A673 cells (AID 1347092). Note: nearly all actives have a fitted effect of over 45% in size. In outline:
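A673 cells (500-1,000 cells/well in growth media) were pre-incubated 5 h at 37 degrees C, then exposed to compounds for 48 h. Viability was read as CellTiter-Glo luminescence; concentration-response curves came directly from the primary screen.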

Experiment [14] deals with T1, Tyrosine-protein phosphatase non-receptor type substrate 1 (Homo sapiens) + Leukocyte surface antigen CD47 (Homo sapiens). The experiment can be described thus: CD47-SIRPalpha protein protein interaction - HTRF assay qHTS validation (AID 1347058; active = well fitted curve in the direction sought with a large enough effect in the signal ratio, not every such curve was filed as active; the % refers to the signal ratio; note: series mostly up to about 38 µM). The method in brief: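 Soluble extracellular domains (6His-CD47, Avi-tag-biotinylated SIRPalpha) in PBS pH 7.4 with 0.05% IGEPAL CA-630. Compounds were preincubated 30 min at RT with CD47 and anti-His-Eu, then SIRPalpha and SAV-XL665 were added. TR-FRET 665/615 ratio.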

The target is the same in experiment [15]. As to the kind of experiment: CD47-SIRPalpha protein protein interaction - Alpha assay qHTS validation (AID 1347059).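 Note: bead proximity luminescence from CD47 binding SIRPalpha after compound preincubation with SIRPalpha.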 The method in brief: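 AlphaScreen signal between CD47-His (12.5 nM) and biotin-SIRPalpha (25 nM) soluble extracellular domains, bead-captured via Ni-NTA and streptavidin. Compounds, in 7-point titrations, met SIRPalpha 30 min before CD47; PBS pH 7.4 with 0.05% IGEPAL.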

SMILES strings stand for the structures. Inconclusive results are not listed. The source made the active and inactive calls. Unless noted, calls come from the whole dose curve; as a rule, active = well fitted curve in the direction sought with a large enough effect; inconclusive = small, poorly fitted or top-dose-only effect, or another doubt; inactive = no such curve, though single readings can be large; an effect the other way counts as inactive or inconclusive.

Sequence of Atrial natriuretic peptide receptor 2 (Homo sapiens) (P20594 whole entry, looked up): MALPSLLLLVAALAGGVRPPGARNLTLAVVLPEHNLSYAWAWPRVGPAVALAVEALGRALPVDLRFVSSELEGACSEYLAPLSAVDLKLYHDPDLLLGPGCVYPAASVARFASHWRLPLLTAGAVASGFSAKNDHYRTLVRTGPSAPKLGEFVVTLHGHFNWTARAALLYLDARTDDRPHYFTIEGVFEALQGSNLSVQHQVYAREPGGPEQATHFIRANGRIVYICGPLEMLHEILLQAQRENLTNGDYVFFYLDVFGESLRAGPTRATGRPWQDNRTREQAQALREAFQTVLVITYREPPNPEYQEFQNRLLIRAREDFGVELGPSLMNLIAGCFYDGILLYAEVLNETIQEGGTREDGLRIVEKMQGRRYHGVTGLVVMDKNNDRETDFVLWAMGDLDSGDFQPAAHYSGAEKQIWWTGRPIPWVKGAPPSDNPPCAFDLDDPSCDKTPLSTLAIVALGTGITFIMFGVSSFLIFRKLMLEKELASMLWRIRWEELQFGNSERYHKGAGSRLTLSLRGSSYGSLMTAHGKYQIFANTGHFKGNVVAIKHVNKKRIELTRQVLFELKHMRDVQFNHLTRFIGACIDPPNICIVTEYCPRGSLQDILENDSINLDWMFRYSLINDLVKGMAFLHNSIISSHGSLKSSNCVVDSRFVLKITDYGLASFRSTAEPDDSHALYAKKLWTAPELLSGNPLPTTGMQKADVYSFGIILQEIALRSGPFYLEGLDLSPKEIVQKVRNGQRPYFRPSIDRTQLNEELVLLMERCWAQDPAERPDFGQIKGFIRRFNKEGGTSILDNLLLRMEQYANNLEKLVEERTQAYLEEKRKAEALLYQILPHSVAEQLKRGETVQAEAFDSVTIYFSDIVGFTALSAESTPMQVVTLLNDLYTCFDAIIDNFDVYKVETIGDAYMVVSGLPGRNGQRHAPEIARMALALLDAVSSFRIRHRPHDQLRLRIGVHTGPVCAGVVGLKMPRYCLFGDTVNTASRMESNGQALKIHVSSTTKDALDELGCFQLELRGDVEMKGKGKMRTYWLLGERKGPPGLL
T1 sequence (P78324 whole entry, looked up, the tested form may be a part): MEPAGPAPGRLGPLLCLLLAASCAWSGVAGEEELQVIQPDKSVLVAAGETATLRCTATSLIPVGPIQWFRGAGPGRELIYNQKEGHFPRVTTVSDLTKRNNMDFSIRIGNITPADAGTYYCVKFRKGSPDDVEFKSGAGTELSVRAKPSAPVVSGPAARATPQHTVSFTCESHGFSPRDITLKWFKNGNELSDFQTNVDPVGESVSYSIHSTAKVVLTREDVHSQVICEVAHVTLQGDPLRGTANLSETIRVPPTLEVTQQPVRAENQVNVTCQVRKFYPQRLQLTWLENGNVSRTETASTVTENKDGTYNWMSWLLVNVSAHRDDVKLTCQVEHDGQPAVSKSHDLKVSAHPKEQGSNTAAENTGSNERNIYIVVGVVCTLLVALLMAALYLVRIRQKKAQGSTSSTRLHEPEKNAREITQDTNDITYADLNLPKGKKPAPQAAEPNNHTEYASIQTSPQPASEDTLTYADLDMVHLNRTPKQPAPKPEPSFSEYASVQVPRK
T1 sequence (Q08722 whole entry, looked up, the tested form may be a part): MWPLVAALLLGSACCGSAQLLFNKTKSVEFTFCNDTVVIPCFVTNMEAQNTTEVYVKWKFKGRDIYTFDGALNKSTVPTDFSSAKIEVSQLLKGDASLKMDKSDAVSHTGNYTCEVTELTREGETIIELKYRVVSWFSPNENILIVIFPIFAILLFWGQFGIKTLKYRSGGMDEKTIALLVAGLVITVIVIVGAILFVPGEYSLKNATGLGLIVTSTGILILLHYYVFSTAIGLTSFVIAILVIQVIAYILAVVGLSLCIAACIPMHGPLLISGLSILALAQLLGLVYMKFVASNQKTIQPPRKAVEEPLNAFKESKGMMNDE
Sequence of Parathyroid hormone/parathyroid hormone-related peptide receptor (Homo sapiens) (Q03431 whole entry, looked up): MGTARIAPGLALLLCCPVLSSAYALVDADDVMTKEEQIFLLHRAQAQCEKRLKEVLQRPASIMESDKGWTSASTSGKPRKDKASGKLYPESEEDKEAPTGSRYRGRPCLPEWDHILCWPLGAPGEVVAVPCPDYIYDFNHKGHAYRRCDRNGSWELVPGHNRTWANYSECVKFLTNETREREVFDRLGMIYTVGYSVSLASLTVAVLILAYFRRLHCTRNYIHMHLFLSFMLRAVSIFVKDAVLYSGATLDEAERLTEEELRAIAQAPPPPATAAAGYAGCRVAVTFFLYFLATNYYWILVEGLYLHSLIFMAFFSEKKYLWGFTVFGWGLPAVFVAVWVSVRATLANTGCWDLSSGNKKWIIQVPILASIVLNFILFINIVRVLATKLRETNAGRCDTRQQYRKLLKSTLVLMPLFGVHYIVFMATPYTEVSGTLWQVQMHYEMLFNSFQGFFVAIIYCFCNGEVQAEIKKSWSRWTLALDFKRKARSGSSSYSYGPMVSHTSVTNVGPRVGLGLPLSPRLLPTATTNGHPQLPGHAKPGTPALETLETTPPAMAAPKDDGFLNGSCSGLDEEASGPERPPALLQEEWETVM
Sequence of Atrial natriuretic peptide receptor 1 (Homo sapiens) (P16066 whole entry, looked up): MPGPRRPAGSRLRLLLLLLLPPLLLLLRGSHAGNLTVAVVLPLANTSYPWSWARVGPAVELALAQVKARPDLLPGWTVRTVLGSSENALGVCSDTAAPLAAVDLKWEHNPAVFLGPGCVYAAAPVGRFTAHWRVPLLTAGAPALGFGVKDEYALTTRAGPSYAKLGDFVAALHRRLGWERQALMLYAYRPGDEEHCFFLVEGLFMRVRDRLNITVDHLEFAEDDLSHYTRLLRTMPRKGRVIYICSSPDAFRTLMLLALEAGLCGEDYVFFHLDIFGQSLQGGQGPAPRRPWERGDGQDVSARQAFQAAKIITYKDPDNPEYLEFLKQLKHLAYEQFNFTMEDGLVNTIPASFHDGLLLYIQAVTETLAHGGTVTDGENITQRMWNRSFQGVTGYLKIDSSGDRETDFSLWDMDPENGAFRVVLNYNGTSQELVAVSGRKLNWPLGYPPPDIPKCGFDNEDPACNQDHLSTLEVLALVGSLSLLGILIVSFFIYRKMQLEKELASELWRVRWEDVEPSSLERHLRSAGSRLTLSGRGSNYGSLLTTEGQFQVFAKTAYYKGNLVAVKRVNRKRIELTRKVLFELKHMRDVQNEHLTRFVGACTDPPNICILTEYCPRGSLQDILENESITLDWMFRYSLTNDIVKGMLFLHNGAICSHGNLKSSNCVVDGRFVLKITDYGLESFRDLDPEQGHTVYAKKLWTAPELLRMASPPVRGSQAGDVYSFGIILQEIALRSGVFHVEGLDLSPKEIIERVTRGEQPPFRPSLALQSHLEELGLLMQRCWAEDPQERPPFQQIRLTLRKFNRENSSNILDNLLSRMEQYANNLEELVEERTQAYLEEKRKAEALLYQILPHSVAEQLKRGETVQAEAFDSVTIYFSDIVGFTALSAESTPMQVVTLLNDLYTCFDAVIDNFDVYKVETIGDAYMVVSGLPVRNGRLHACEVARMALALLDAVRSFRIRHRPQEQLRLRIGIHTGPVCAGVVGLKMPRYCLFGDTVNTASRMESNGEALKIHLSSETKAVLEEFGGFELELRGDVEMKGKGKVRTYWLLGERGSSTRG

On to `COC(=O)[C@H]1[C@H]2C[C@@H]3c4[nH]c5cc(OC)ccc5c4CCN3C[C@H]2C[C@@H](OC(=O)c2cc(OC)c(OC)c(OC)c2)[C@@H]1OC`, for which the Potency entry in [1], in experiment [2], in experiment [3], in experiment [4], in experiment [5] and in experiment [6] was “inactive” in each case. In addition, the Potency result in [10] and in experiment [11] was “inactive” in each case. The molecule was classed as inactive in experiment [7], in experiment [8] and in experiment [9].

For `CN/C(=C\[N+](=O)[O-])NCCSCc1ccc(CN(C)C)o1`, the Potency entry in experiment [2], in experiment [3], in experiment [4], in experiment [5], in [6] and in experiment [10] was “inactive” in each case. In addition, the Potency entry in [12] and in experiment [11] was “inactive” each time. Moreover, the outcome in experiment [7], in experiment [8] and in experiment [9] was inactive.

Regarding `C[N+](C)(C)CCCCCCCCCC[N+](C)(C)C`, the Potency result in [1], in experiment [2], in [4], in experiment [5], in [6] and in experiment [10] was “inactive” each time. The Potency entry in experiment [12], in experiment [11] and in [13] was “inactive” throughout. Besides, the molecule was classed as inactive in experiment [7], in experiment [8] and in experiment [9].

As to `Fc1ccc(C(c2ccc(F)cc2)N2CCN(C/C=C/c3ccccc3)CC2)cc1`, the Potency entry in experiment [1], in [5], in experiment [6], in experiment [15] and in [10] was “inactive” throughout. The result in experiment [7], in [8], in [14] and in [9] was inactive.

For the molecule `CCCCNc1ccc(C(=O)OCCN(C)C)cc1`, the Potency result in [2], in [3], in experiment [4], in experiment [5], in experiment [6] and in [10] was “inactive” throughout. Also, the Potency entry in experiment [12], in [11] and in experiment [13] was “inactive” in each case. The molecule was classed as inactive in experiment [7], in experiment [8], in experiment [14] and in [9].

With `COc1ccc([C@@H]2Sc3ccccc3N(CCN(C)C)C(=O)[C@@H]2OC(C)=O)cc1`, the Potency result in experiment [2], in experiment [4], in experiment [5], in experiment [6], in experiment [10] and in experiment [12] was “inactive” in each case. Moreover, the Potency entry in experiment [11] and in [13] was “inactive” throughout. In experiment [3], the Potency is 20.6 µM (active). The outcome in experiment [7], in experiment [8] and in [9] was inactive.

Consider `Brc1c(NC2=NCCN2)ccc2nccnc12`, for which the Potency entry in [1], in experiment [2], in experiment [3], in experiment [4], in experiment [5] and in [6] was “inactive” each time. Also, the Potency entry in [15], in [10], in experiment [12], in experiment [11] and in experiment [13] was “inactive” throughout. Also, the molecule was classed as inactive in experiment [7], in experiment [8] and in [9].

Regarding `Nc1c2c(nc3ccccc13)CCCC2O` (configuration not stated), the Potency result in [2], in experiment [3], in [5], in experiment [6], in experiment [15] and in experiment [10] was “inactive” each time. The Potency result in experiment [11] and in [13] was “inactive” each time. The outcome in [7], in experiment [8] and in experiment [9] was inactive.

Turning to `CC(C)NNC(=O)c1ccncc1`, the Potency result in [1], in experiment [2], in experiment [3], in experiment [5], in experiment [6] and in experiment [15] was “inactive” throughout. Also, the Potency entry in experiment [10], in [12], in experiment [11] and in [13] was “inactive” in each case. The call in [7], in [8], in experiment [14] and in experiment [9] was inactive.

As to `CCCNC(C)C(=O)Nc1ccccc1C` (configuration not stated), the Potency result in [2], in [3], in experiment [4], in [5], in experiment [6] and in experiment [10] was “inactive” throughout. Besides, the Potency entry in [12], in experiment [11] and in experiment [13] was “inactive” in each case. The call in experiment [7], in experiment [8] and in [9] was inactive.

In the case of `c1cnc(N2CCN(Cc3ccc4c(c3)OCO4)CC2)nc1`, the Potency result in experiment [1], in experiment [2], in experiment [4], in experiment [5], in experiment [6] and in [15] was “inactive” in each case. Besides, the Potency entry in experiment [10], in experiment [12], in experiment [11] and in experiment [13] was “inactive” throughout. Further, the result in [7], in experiment [8] and in [9] was inactive.

As for `CN(C)C(=O)Oc1ccc[n+](C)c1`, the Potency result in [2], in [5], in experiment [6], in experiment [10], in experiment [12] and in [11] was “inactive” in each case. Moreover, the Potency entry in experiment [13] is “inactive”. For the same molecule, the molecule was classed as inactive in [7], in experiment [8] and in [9].
